From PubChem
Rows were chosen to be rich in hits. Some 1.4% of all compounds tested hit in one or more screens of this group.
GALR2 ag: agonists of human galanin receptor 2 (GALR2) | AID 803 | 140,000 tested, 0.48% active | O43603 | GALR2-expressing cells, agonist activation read-out | activation, % (no concentration beside the values); in the data active means activation above about 5%, passing the limit was not always enough;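 further: 0% = vehicle buffer wells and 100% = reference agonist at full effect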
PTPN22 act: increases human PTPN22 phosphatase activity. Q9Y2R2. recombinant LYP, DiFMUP fluorescence; 0 = plate median, 100 = signal doubled. activation, % at 2 µM. 96,000 tested, 0.11% active. AID 697;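 active means activation at 2 µM above a set limit, the mean plus 5 SD, cut at about 37% in these data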
Target sequence (Q9Y2R2 whole entry, looked up): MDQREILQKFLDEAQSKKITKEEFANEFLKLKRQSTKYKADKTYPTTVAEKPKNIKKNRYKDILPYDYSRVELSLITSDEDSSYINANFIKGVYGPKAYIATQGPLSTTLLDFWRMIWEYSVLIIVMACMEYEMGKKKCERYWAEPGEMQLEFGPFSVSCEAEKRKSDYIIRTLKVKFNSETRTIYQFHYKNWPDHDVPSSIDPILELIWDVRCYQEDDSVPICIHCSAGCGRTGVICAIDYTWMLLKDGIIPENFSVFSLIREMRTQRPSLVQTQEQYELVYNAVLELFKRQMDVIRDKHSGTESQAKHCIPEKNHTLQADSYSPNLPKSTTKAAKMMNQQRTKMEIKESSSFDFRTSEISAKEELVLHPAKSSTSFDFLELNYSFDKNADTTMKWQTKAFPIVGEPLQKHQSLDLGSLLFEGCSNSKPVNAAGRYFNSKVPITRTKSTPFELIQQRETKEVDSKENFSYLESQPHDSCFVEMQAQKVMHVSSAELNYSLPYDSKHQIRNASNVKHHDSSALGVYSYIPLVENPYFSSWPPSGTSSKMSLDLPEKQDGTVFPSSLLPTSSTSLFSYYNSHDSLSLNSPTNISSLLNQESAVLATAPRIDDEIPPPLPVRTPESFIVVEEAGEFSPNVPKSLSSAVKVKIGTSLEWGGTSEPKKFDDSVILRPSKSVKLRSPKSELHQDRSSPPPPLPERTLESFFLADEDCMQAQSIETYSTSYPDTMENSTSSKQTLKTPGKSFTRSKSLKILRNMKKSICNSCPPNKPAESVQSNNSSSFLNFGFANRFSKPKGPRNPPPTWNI
GALR2 blocker: GALR2 (human) receptor antagonism. O43603. GALR2-expressing cells, antagonist mode. inhibition, % at 4 µM. 140,000 tested, 0.39% active. AID 828;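 further: cells stimulated with galanin 1-16 at roughly its EC80; 0% = agonist challenge control and 100% = basal control without agonist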
LYP inh 2: inhibitors of human LYP (PTPN22) phosphatase; 96,000 tested, 0.21% active; inhibition, % at 2 µM; Q9Y2R2; recombinant LYP catalytic domain, DiFMUP fluorescence;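 active means inhibition at 2 µM at or above a set limit, the screen mean plus 3 SD, cut at about 24% in these data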;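 further: 0% = DMSO with enzyme and 100% = enzyme fully blocked by orthovanadate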
S1P2 agonist: S1P2 (human) receptor agonism; O95136; 97,000 tested, 0.46% active; AID 729; S1P2-expressing cell line, agonist reporter read-out; activation, % at 4.5 µM; in the data active means activation above about 16%;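 further: 0% = vehicle low control and 100% = maximal reference agonist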
S1P2 blocker: blocks the human S1P2 receptor | cell-based S1P2 antagonist assay, inhibition at 5 uM | inhibition, % at 5 µM | 97,000 tested, 0.21% active | AID 736; in the data active means inhibition above about 45%;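 further: CRE beta-lactamase reporter cells expressing human S1P2 stimulated with S1P; 0% = agonist at EC80 alone and 100% = agonist plus reference antagonist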
GALR2 blk conf: GALR2 (human) antagonism confirmed; GALR2-expressing cells, antagonist mode, inhibition; 480 tested, 60% active; shares compounds with GALR2 blocker; inhibition, % at 4 µM; AID 866;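 further: cells stimulated with galanin at about its EC80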
BLA inh counter: beta-lactamase inhibition, GALR2 counterscreen | CHO NFAT-BLA reporter, beta-lactamase FRET, thapsigargin-stimulated | inhibition, % at 4.2 µM | shares compounds with GALR2 blocker | AID 867 | 480 tested, 36% active;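 active means inhibition above the mean inhibition across tested compounds plus 3 SD, cut at about 27% in these data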;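 further: 0% = 500 nM thapsigargin stimulated wells and 100% = unstimulated BSA only wells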
* = called active by the depositor; x = no result shown. Unless noted, no stated cut-off is given here; in the data, active means inhibition above about 27%; inactive means the rest.

SMILES	GALR2 ag	PTPN22 act	GALR2 blocker	LYP inh 2	S1P2 agonist	S1P2 blocker	GALR2 blk conf	BLA inh counter
Cc1ccc(NC(=O)C(=O)NCCOc2ccc(Cl)cc2)c(C)c1	-3	x	-1	x	x	x	x	x
CCOC(=O)c1ccc(N2C(=O)CC(N3CCC(O)(c4ccc(Br)cc4)CC3)C2=O)cc1 (configuration not stated)	5	-12	30*	13	-8	46*	40*	3
CCOc1ccc(S(=O)(=O)NCc2ccncc2)cc1	-4	2	34*	0	-5	64*	53*	8
Cn1c(-c2c(N)n(CCc3ccccc3)c3nc4ccccc4nc23)nc2ccccc21	0	-2	36*	2	-8	59*	45*	54*
O=C(CCCCCNc1nc(=S)[nH]c2ccccc12)NCCc1c[nH]c2ccccc12	-1	x	-3	x	x	x	x	x
CO/N=C/c1ccc(N2CCN(C(=O)c3ccc(Cl)cc3Cl)CC2)c([N+](=O)[O-])c1	-3	13	-1	-9	-12	12	x	x
Oc1c(Cl)cccc1C=Nc1cc(C(F)(F)F)ccc1N1CCCC1	-2	5	32*	-8	-4	8	16	17
Cn1c(NC(=O)c2ccc(F)c(F)c2)cc(=O)n(C)c1=O	-1	x	28*	x	x	x	16	11
CCN(CC)S(=O)(=O)c1ccc(Cl)c(NC(=O)COc2ccccc2[N+](=O)[O-])c1	0	x	12	x	x	x	x	x
N#CC1=C(N)Nc2nc3ccccc3n2C1c1ccc(Cl)cc1 (configuration not stated)	-1	x	32*	x	x	x	27*	46*
O=C(C1=NN(c2ccccc2)C2C(=O)N(c3ccccc3Cl)C(=O)C12)c1ccccc1 (configuration not stated)	-1	x	29*	x	x	x	25	42*
Cc1sc2ncnc(NCC3COc4ccccc4O3)c2c1C (configuration not stated)	0	x	39*	x	x	x	46*	11
CCCc1nc(N2CCOCC2)c2sc(=S)n(-c3ccccc3)c2n1	-3	-12	-10	10	-2	-15	x	x
CCn1cc(C(=O)NC(C)C23CC4CC(CC(C4)C2)C3)cn1 (configuration not stated)	1	x	-4	x	x	x	x	x
O=C(CSc1nc2ccccc2c(=O)[nH]1)N1CCOCC1	-1	x	8	x	x	x	x	x
Cc1ccc(C(=O)N/C(=C/c2cccs2)C(=O)NCc2ccco2)cc1	-1	x	27*	x	x	x	6	-2
CCCCSc1nnc(CSc2nc3nc(C)cc(C)n3n2)o1	-1	-6	20	6	-1	-6	x	x
O=C(NCc1cccnc1)/C(=C\c1ccc(-c2ccc(Br)cc2)o1)S(=O)(=O)c1ccccc1	0	x	37*	x	x	x	41*	27*
Cc1[nH]c2ccccc2c1-c1nc2ccccc2[nH]1	-2	x	42*	x	x	x	49*	11
COc1ccc(-n2nc(C(=O)NCc3ccco3)c3c4ccccc4n(C)c3c2=O)cc1	-1	x	12	x	x	x	x	x
CCN(CC(=O)N1CCCCCC1)S(=O)(=O)c1ccc(Cl)cc1	-1	1	4	-4	-6	10	x	x
O=C(Cc1ccccc1)NN1C(=O)C2C(C1=O)C1C=CC2C12CC2 (configuration not stated)	-1	x	1	x	x	x	x	x
Cc1ccccc1NC1=C/C(=N\S(=O)(=O)c2cccs2)c2ccccc2C1=O	5	5	63*	-6	8	41	44*	59*
COc1ccc(-c2cc(-c3ccc(Br)cc3)nc3ncnn23)cc1OC	1	8	18	-10	-1	-16	x	x
Cc1nn(Cc2ccccc2)c(Cl)c1/C=N/NC(=O)CNc1cccc(C(F)(F)F)c1	0	x	-2	x	x	x	x	x
SMILES	GALR2 ag	PTPN22 act	GALR2 blocker	LYP inh 2	S1P2 agonist	S1P2 blocker	GALR2 blk conf	BLA inh counter
Cc1ccc(C(=O)OCn2ncc(Cl)c(Cl)c2=O)cc1	-2	14	85*	-12	-5	80*	94*	71*
CC(C)c1ccccc1NC(=O)c1cccc(NC(=O)c2ccccc2)c1	-5	-2	-5	3	-4	-1	x	x
CC/C(C)=N/Nc1cccc([N+](=O)[O-])c1	-1	x	-1	x	x	x	x	x
O=C1/C(=C/c2ccc(N3CCOCC3)o2)SC(=Nc2ccccc2)N1CCc1c[nH]c2ccccc12	2	-4	28*	8	-8	68*	27*	43*
COc1ccc(Cl)cc1NC(=O)C1CCCN(S(=O)(=O)c2cccc3nonc23)C1 (configuration not stated)	-1	-10	31*	12	-9	6	22	7
COc1ccc(-c2nnc(SCc3nc4ccccc4s3)n2C(C)C)cc1	-3	-15	29*	14	-3	-6	2	5
O=C(N/N=C/c1cccc([N+](=O)[O-])c1)c1cnccn1	-1	x	0	x	x	x	x	x
COc1ccc(OC)c(NC(=O)CSc2ncnc3c2cnn3-c2ccccc2Cl)c1	-1	-14	31*	14	-3	81*	49*	18
COc1ccc(CC(=O)Nc2cccc(S(=O)(=O)N3CCCCCC3)c2)cc1OC	-1	x	28*	x	x	x	16	9
COc1ccc2c(c1)[nH]c1c(N3CCN(Cc4ccc5c(c4)OCO5)CC3)ncnc12	0	2	38*	-4	-9	87*	44*	16
c1ccc(CN2CCN(c3ncnc4c3[nH]c3ccccc34)CC2)cc1	0	-10	36*	13	-6	78*	40*	19
Cc1ccc(C)c(C(=O)Cn2ncc(Cl)c(Cl)c2=O)c1	-2	-1	20	5	-9	20	x	x
O=C(Nc1ccccc1)c1nnsc1S(=O)c1ccc(Cl)cc1 (configuration not stated)	-4	-12	39*	14	-6	64*	35*	56*
Cc1cc(C)c(S(C)(=O)=O)c(Oc2ccc(C(C)(C)C)cc2)n1	0	2	-21	2	-2	1	x	x
O=C(Nc1ccc(Cl)cc1)c1cccs1	0	2	14	-2	-1	10	x	x
CCN1/C(=C/c2ccc3cc(C)ccc3[n+]2CC)Sc2ccccc21	0	x	46*	x	x	x	48*	49*
COc1ccc(Cl)c(Cn2c(NCc3ccco3)nc3c2c(=O)n(C)c(=O)n3C)c1	-3	-5	-2	4	3	24	x	x
CCOC(=O)c1ccc(NC(=O)Cn2ncc(Cl)c(Cl)c2=O)cc1	0	x	82*	x	x	x	67*	48*
CCc1nnc(NS(=O)(=O)c2ccc(NC(=S)NC(=O)/C=C/c3ccccc3)cc2)s1	4	x	-3	x	x	x	x	x
CCOC(=O)c1c(C)nc2sc(C(=O)Nc3ccc(C(C)=O)cc3)c(N)c2c1-c1ccc(OC)cc1	2	3	30*	-6	-7	27	20	38*
CSc1ncccc1C(=O)Nc1nc2c(C)cccc2s1	-2	x	29*	x	x	x	28*	13
CCOc1cc(CN2CCN(C(=O)c3ccco3)CC2)ccc1OC	-1	x	-2	x	x	x	x	x
